Consider one compound from PubChem BioAssay AID687012 (National Center for Advancing Translational Sciences (NCATS), 2013).

The source made the active and inactive calls.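 Rule for the calls: active = significant rise in the time treated SMA model mouse pups take to turn upright when laid on their backs; inactive = no significant rise in righting time.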

A short description of this assay: Extended Characterization of SMN2 Inhibitors: Righting Time Studies. The settings on record: SMNdelta7 SMA mice, 50 mg/kg ip. The source says: Spinal muscular atrophy (SMA) is caused by insufficient levels of the survival motor neuron protein SMN. The SMN locus on chromosome 5q13 contains two inverted copies of SMN called SMN1 and SMN2 which are 99% identical at the amino acid level. SMN1 is a fully functional protein and SMN2 skips exon 7 90% of the time. Skipping of exon 7 produces non-functional protein product. 10% of the SMN2 protein includes exon 7 and is fully functional. In the SMA disease state, mutations in the SMN1 locus are the cause of the disease state. Because only 10% of SMN2 is of the fully functional form, it is not sufficient to overcome the deficiency produced by the loss of the SMN1 product. A therapy that either increase the amount of SMN2 product made or to increase the inclusion of exon 7 has been proposed for the treatment of SMA. We have previously filed a probe report and have now done further SAR and further characterized the resulting compounds in mice studies. Here we tested the new compound to see if there was an improval in righting time when administered to SMNdelta7 SMA mice. NIH Chemical Genomics Center [NCGC] NIH Molecular Libraries Probe Production centers Network [MLPCN] MLPCN Grant: R03 MH084179 Assay Submitter (PI): Elliot Androphy […]
As to `O=C(O)C1CCN(c2ncc(-c3ccc4c(c3)OCCCO4)s2)CC1`, the outcome is “active; yes”.
